For 8 sequences, binding signal results are on record in article PMC4081100, “A DNA-binding-site landscape and regulatory network analysis for NAC transcription factors in Arabidopsis thaliana”.

What all share (assay): universal protein binding microarray (PBM); transcription factors of Arabidopsis thaliana; high values mean tight binding
Holding throughout (conditions): protein: recombinant; tags: GST; chain copies: 2; dsDNA, one strand shown

One experiment deals with T1, GST-ANAC092(1-176) (Arabidopsis thaliana, UniProt Q9FKA0 1-176).
T1 sequence: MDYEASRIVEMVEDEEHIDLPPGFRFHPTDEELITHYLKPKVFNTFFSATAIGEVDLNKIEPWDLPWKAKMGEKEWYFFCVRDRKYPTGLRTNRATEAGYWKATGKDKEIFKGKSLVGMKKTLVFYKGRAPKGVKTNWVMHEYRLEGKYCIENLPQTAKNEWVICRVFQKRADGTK
A digest of the protocol: (§1)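 For zinc-finger proteins, zinc acetate was added while GST-tagged NAC-domain, full-length or DNA-binding-domain proteins were induced in cells. Purification used glutathione–Sepharose 4B, and quantification used A280 or anti-GST western blot. Custom all-10-mer Agilent 4 × 180K arrays, made double-stranded by primer extension, each received a protein at 200 to 500 nM final in duplicate. Scoring covered gapped and ungapped 8-mers, with binding given as the normalised enrichment score (E-score).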

A further experiment addresses GST-NTL6(1-168) (Arabidopsis thaliana, UniProt Q9SCK6 1-168). In short, it runs like this:
as §1

Another experiment deals with T2, GST-ANAC019 NAC domain (Arabidopsis thaliana, UniProt Q9C932 14-162).
T2 sequence: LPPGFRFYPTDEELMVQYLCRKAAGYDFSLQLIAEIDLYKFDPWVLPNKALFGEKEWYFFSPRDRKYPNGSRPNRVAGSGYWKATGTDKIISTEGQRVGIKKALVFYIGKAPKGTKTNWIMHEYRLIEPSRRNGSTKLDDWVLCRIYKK
A digest of the protocol:
as §1

Another experiment addresses T3, GST-ATAF1 NAC domain (Arabidopsis thaliana, UniProt Q39013 7-158).
T3 sequence: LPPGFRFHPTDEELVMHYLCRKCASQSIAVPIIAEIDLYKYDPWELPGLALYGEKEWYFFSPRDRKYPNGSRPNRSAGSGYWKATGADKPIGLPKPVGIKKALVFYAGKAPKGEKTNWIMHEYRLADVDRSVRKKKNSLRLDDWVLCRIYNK
In short, it runs like this:
as §1

Experiment [1] deals with T4, GST-ANAC092(1-285) full length (Arabidopsis thaliana, UniProt Q9FKA0 1-285).
T4 sequence: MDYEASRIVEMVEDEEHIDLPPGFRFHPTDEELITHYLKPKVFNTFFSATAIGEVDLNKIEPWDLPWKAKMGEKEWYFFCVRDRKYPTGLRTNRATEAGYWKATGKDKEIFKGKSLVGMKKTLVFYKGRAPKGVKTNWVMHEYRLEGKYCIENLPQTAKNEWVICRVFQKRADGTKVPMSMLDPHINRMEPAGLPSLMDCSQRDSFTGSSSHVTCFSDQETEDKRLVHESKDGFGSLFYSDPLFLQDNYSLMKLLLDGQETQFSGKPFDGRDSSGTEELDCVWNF
In short, it runs like this:
as §1

The next experiment concerns the target T5, GST-NST2(1-184) (Arabidopsis thaliana, UniProt Q9M274 1-184).
T5 sequence: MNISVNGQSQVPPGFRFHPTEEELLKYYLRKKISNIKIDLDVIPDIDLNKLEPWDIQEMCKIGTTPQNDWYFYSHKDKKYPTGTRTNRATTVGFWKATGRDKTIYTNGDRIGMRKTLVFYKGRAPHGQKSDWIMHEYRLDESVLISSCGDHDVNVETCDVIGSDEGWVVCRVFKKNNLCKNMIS
A digest of the protocol:
as §1

The next experiment concerns the target T6, GST-NTL8 NAC domain (Arabidopsis thaliana, UniProt Q9XIN7 14-156).
T6 sequence: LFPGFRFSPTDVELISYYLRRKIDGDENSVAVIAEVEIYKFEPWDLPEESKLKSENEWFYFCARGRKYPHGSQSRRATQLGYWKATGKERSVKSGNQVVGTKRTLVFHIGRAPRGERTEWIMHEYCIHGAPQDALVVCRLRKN
In short, it runs like this:
as §1

A further experiment deals with T7, GST-SND1(1-203) (Arabidopsis thaliana, UniProt Q9LPI7 1-203).
T7 sequence: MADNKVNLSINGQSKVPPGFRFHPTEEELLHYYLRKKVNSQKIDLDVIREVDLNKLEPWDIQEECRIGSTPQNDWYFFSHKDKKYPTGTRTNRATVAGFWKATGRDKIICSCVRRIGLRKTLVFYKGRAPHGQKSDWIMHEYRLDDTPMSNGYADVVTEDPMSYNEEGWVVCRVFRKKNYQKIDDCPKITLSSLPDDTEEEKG
In short, it runs like this: as §1

Another experiment has as its target T8, GST-VND3 NAC domain (Arabidopsis thaliana, UniProt Q9FH59 12-162).
T8 sequence: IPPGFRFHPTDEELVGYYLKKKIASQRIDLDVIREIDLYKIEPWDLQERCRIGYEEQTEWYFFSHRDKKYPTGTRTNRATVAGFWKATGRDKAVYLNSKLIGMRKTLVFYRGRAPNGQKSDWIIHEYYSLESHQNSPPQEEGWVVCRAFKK
A digest of the protocol: as §1

A further experiment has as its target T9, GST-VND7 NAC domain (Arabidopsis thaliana, UniProt Q9C8W9 9-158).
T9 sequence: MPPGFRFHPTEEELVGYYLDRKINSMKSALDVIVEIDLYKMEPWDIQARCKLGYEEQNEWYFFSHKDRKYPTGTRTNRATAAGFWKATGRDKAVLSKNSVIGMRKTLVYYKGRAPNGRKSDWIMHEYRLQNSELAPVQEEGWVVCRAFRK
In short, it runs like this:
as §1

Another experiment concerns the target T10, GST-ANAC055(1-171) (Arabidopsis thaliana, UniProt Q9LDY8 1-171).
T10 sequence: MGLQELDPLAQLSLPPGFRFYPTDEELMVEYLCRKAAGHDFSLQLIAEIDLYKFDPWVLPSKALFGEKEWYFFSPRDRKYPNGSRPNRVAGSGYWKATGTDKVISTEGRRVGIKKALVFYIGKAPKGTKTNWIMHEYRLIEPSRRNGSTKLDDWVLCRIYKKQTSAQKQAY
A digest of the protocol:
as §1

The target of another experiment is T11, GST-NAP(1-166) (Arabidopsis thaliana, UniProt O49255 1-166).
T11 sequence: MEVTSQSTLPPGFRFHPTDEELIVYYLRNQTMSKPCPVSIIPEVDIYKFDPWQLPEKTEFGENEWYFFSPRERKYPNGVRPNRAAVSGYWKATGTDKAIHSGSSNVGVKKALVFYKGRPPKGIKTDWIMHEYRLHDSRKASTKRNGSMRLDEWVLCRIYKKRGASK
In short, it runs like this: as §1

GST-NTL6(1-168), sequence (Q9SCK6 1-168): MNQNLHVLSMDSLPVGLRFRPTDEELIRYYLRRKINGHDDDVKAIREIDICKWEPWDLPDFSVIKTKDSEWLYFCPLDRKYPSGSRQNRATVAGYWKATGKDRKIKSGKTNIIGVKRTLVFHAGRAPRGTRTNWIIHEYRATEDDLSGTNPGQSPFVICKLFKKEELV

For CTTGCTTA, the binding signal with GST-ANAC092(1-176) came out at 0.251 E-score; with GST-NTL6(1-168) it was 0.416 E-score; with GST-ANAC019 NAC domain, 0.0719 E-score; with GST-ATAF1 NAC domain, 0.136 E-score; in experiment [1], 0.347 E-score; with GST-NST2(1-184), 0.17 E-score. In addition, the binding signal with GST-NTL8 NAC domain was 0.194 E-score; with GST-SND1(1-203), 0.437 E-score; in the experiment with GST-VND3 NAC domain, 0.124 E-score; in the experiment with GST-VND7 NAC domain it was 0.0501 E-score.

In the case of AAGCAACC, the binding signal with GST-ANAC092(1-176) is 0.425 E-score; with GST-NTL6(1-168) it was 0.329 E-score; with GST-ANAC055(1-171), 0.0668 E-score; with GST-ATAF1 NAC domain it was 0.0659 E-score; in experiment [1], 0.453 E-score; with GST-NST2(1-184) it was 0.349 E-score. In addition, the binding signal with GST-NTL8 NAC domain worked out at 0.301 E-score; with GST-SND1(1-203), 0.479 E-score; in the experiment with GST-VND3 NAC domain, 0.114 E-score; in the experiment with GST-VND7 NAC domain it was 0.136 E-score.

Take GAGGTAAC: the binding signal with GST-ANAC092(1-176) came to 0.191 E-score; in the experiment with GST-NTL6(1-168), 0.155 E-score; with GST-ANAC019 NAC domain, 0.078 E-score; in the experiment with GST-ATAF1 NAC domain, 0.0779 E-score; in [1] it was 0.2 E-score; with GST-NST2(1-184), 0.078 E-score. Further, the binding signal with GST-NTL8 NAC domain worked out at 0.437 E-score; with GST-SND1(1-203), 0.236 E-score; with GST-VND3 NAC domain, 0.0659 E-score; with GST-VND7 NAC domain, 0.0864 E-score.

TGGAGTAA: the binding signal with GST-ANAC092(1-176) amounted to 0.319 E-score; with GST-NTL6(1-168), 0.105 E-score; with GST-ANAC055(1-171) it was 0.128 E-score; with GST-ATAF1 NAC domain it was 0.11 E-score; in [1], 0.342 E-score; with GST-NST2(1-184), 0.317 E-score. Besides, the binding signal stood at 0.454 E-score with GST-SND1(1-203), 0.0609 E-score in the experiment with GST-VND3 NAC domain and 0.131 E-score in the experiment with GST-VND7 NAC domain.

For TATCGTAA, the binding signal with GST-ANAC092(1-176) is 0.2 E-score; with GST-NTL6(1-168) it was 0.146 E-score; in the experiment with GST-ANAC055(1-171), 0.0984 E-score; in the experiment with GST-ATAF1 NAC domain, 0.188 E-score; in experiment [1], 0.337 E-score; in the experiment with GST-NAP(1-166), 0.0786 E-score. The binding signal with GST-NST2(1-184) came out at 0.282 E-score; with GST-SND1(1-203), 0.418 E-score; in the experiment with GST-VND3 NAC domain, 0.143 E-score; in the experiment with GST-VND7 NAC domain, 0.236 E-score.

Regarding ACGTTAGC, the binding signal came to 0.377 E-score with GST-ANAC092(1-176); 0.144 E-score in the experiment with GST-ANAC019 NAC domain; 0.0938 E-score with GST-ANAC055(1-171); 0.213 E-score with GST-ATAF1 NAC domain; 0.406 E-score in experiment [1]; 0.0584 E-score in the experiment with GST-NAP(1-166). Moreover, the binding signal with GST-NST2(1-184) stood at 0.166 E-score; with GST-SND1(1-203), 0.343 E-score; in the experiment with GST-VND3 NAC domain, 0.183 E-score; with GST-VND7 NAC domain, 0.128 E-score.

CACGCATC: the binding signal in the experiment with GST-ANAC092(1-176) turned out to be 0.396 E-score; with GST-ANAC019 NAC domain it was 0.334 E-score; with GST-ANAC055(1-171), 0.291 E-score; with GST-ATAF1 NAC domain, 0.235 E-score; in [1], 0.44 E-score; in the experiment with GST-NAP(1-166), 0.309 E-score. For the same sequence, the binding signal with GST-NST2(1-184) came to 0.125 E-score; with GST-SND1(1-203), 0.296 E-score; in the experiment with GST-VND3 NAC domain it was 0.239 E-score; with GST-VND7 NAC domain, 0.232 E-score.

As to GCGTGTAC, the binding signal with GST-ANAC092(1-176) is 0.403 E-score; with GST-ANAC019 NAC domain, 0.19 E-score; with GST-ANAC055(1-171) it was 0.196 E-score; with GST-ATAF1 NAC domain, 0.19 E-score; in experiment [1], 0.434 E-score; with GST-NAP(1-166), 0.261 E-score. Besides, the binding signal came out at 0.195 E-score in the experiment with GST-NST2(1-184), 0.191 E-score with GST-SND1(1-203), 0.197 E-score with GST-VND3 NAC domain and 0.193 E-score with GST-VND7 NAC domain.
